# Target: Hexose transporter 1 (Plasmodium falciparum) (UniProt O97467)
# Test: ST_JUDE_LEISH: Cytotoxicity at 2uM final concentration against transgenic Leishmania Mexicana promastigotes LmPfHT that are glucose transport deficient and complemented with the Plasmodium falciparum hexose transporter. Activity is measured by DNA content using SYBR green in vitro
# Format: functional
row,SMILES,inhibition [%]
1,COc1cccc(NC(=O)c2nc(N3CCN(c4ccncc4)CC3)ccc2Cl)c1,1.65
2,O=C(/C=C/c1ccc(-c2ccccc2)cc1)NCCCCCN1CCC(c2c[nH]c3ccccc23)CC1,4.35
3,N#Cc1ccc(CN2CCCN(c3ccc(NC(=O)c4ccc(F)cc4)cc3)CC2)cc1,3.32
4,CCC[C@@H](/C=N/N(C)C(=O)OC(C)(C)C)NC(=O)[C@H](CC(C)C)NC(=O)c1cc2cccc(OC)c2o1,3.92
5,COc1cccc(OC2CCN(C(=O)c3ccc(-c4ccc(N5CCCC5=O)cc4C)cc3)CC2)c1,0.88
6,CN1CCN(CCCN(Cc2ccc(-c3ccc(CNCc4ccc5c(c4)OCO5)cc3)cc2)C(=O)CCC2CCCC2)CC1,7.78
7,CN1CCN(c2ccc(-c3cccc(NC(=O)c4ccc5ccccc5c4)c3)nn2)CC1,10.9
8,CCOc1cc(-c2nnc3[nH]c(=O)n(C)c(=O)c3n2)ccc1OC(C)C,2.55
9,CC1(C)CCCN(c2ncc(-c3cccc(CNCc4ccccc4O)c3)cn2)C1,2.13
10,c1cc(CNCCc2ccncc2)cc(-c2csc(-c3nc4ccccc4[nH]3)c2)c1,-1.59
11,COc1cccc(Nc2c(C(N)=O)cnc3ccc(-c4ccccc4)cc23)c1,0.94
12,O=C(Nc1ccc2c(c1)CCN2C1CCN(Cc2ccc(C(F)(F)F)cc2F)C1)c1ccco1 (stereo not drawn),0.47
13,Cc1nnsc1C(=O)Nc1cccc(-c2ccc(-c3nc4ccccc4[nH]3)s2)c1,1.37
14,Cc1cccc2nc(-c3cccc(-c4cccc(NC(=O)Nc5ccsc5)c4)c3)[nH]c12,4.46
15,Cc1ccc(-c2ccc3c(c2)C=C(C(=O)NC2CCN(CCNC(=O)c4cccs4)CC2)CCC3)cc1,2.81
16,CC1CN(c2nc(NCCc3ccc(O)cc3)nc(NCc3ccccc3-c3ccc(C(F)(F)F)cc3)n2)CC(C)N1 (stereo not drawn),4.62
17,Cc1nc(C)c(-c2ccc(Oc3ccc(Cl)cc3)cc2)c(O)c1I,0.57
18,CC[C@H](C)CNC(=O)c1ccc(-c2cccc(CN3CCC(N4CCCC4)CC3)c2)nc1,0.29
19,CC(C)Oc1cccc(-c2ccc(C(=O)NCC3CCCN(Cc4cccc(C(F)(F)F)c4)C3)s2)c1 (stereo not drawn),-1.35
20,O=C(Cc1cccs1)NCC(c1ccccc1Cl)c1c[nH]c2ccccc12 (stereo not drawn),0.74
21,CCCCc1cc(Cc2cnc(N)nc2N)cc(OC)c1OC,2.41
22,Nc1ncc(-c2ccsc2)c2ccc(-c3ccc4cn[nH]c4c3)cc12,1.38
23,CCCCCCN1CCCN(Cc2ccc(C(=O)Nc3ccc(F)c(F)c3)cc2)CC1,18.5
